# Reference: PubChem BioAssay AID2012 (Sanford-Burnham Center for Chemical Genomics, 2009)
# Hit rate of the full screen: of about 290,000 compounds, about 2,700 (0.93%) were called active. How the calls were made is not given here. The entries come from a sample that favours actives as a whole.
# Molecular target: Eukaryotic translation initiation factor 4H (Homo sapiens) (UniProt Q15056)
# Assay: human eIF4H binding inhibitors, primary screen, translation initiation inhibitor project, biochemical, uHTS, fluorescence polarization (AID 2012);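 further: calls also rest on retests at 20 µM and on dose response follow-up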
# Conditions: eIF4H fluorescence polarization binding assay, stronger effect = higher value
SMILES,inhibition (at 35 µM),"inhibition (confirmation average, at 20 µM) [%]"
COc1ccc(Nc2ncnc3ccc(Br)cc23)c(OC)c1,-9.9% (inactive),–
Cc1ccc(NS(=O)(=O)c2ccc(C(C)(C)C)cc2)cn1,-2.4% (inactive),–
COc1cc2c(cc1OC)C(C)N(S(=O)(=O)c1cnc(Cl)c(Cl)c1)CC2 (centres undefined),1.8% (inactive),–
CCN(CC(=O)NCc1cccs1)C(=O)c1ccccc1F,-2.7% (inactive),–
Cc1ccc(-n2ncc3c2CC(C)(C)CC3NC(=O)Cc2c(C)noc2C)cc1 (centres undefined),5.3% (inactive),–
O=C1NC(c2cccc(Cl)c2)Nc2ccccc21 (centres undefined),-8.5% (inactive),–
COc1ccc(Cl)cc1NC(=O)CCN1CCOCC1,-3.3% (inactive),–
Cc1ccc(C)c(S(=O)(=O)N2CCN(C(=O)Nc3ccccc3)CC2)c1,4.3% (inactive),–
Cc1cc(/C=C2/C(=N)N3C(=NC2=O)SN=C3S(C)(=O)=O)c(C)n1-c1ccccc1,93.3% (inactive),-7.9
Cn1cccc1/C=N/NC(=O)c1ccc(OC(F)(F)C(F)F)cc1,9.7% (active),56.1
N#Cc1ccccc1CN1C(=O)S/C(=C/c2cccn2-c2cccc(C(=O)O)c2)C1=O,81.6% (active),74.8
COc1cccc(NC(=O)c2ccccc2N(Cc2ccccc2)S(C)(=O)=O)c1,-8.4% (inactive),–
COc1ccccc1-n1c(-c2cc(-c3ccco3)[nH]n2)n[nH]c1=S,58% (active),74
c1ccc(C2=Nc3cccc4cccc(c34)N2)cc1,-0.5% (inactive),–
CCc1ccccc1S(=O)(=O)Cc1ccc(C(=O)NCCc2ccccc2)o1,-13% (inactive),–
O=C(NC(=S)Nc1ncccn1)c1ccccc1Br,-2% (inactive),–
CSc1nnc(SCc2nc3sc(C(=O)O)c(C)c3c(=O)[nH]2)s1,86.3% (active),–
CCc1nnc(NC(=O)Cc2cccs2)s1,19.2% (inactive),–
Cc1cccc(NC(=O)/C(=C\c2ccco2)NC(=O)c2ccccc2)c1,57.6% (active),–
COC(=O)c1sccc1NC(=O)c1ccc(Cl)cc1,-1.7% (inactive),–
COc1ccc(OC)c(C(O)c2nc3ccccc3n2C)c1 (centres undefined),-3.8% (inactive),–
CCCSc1nc(NCc2ccco2)c2c3c(sc2n1)COC(C)(CC)C3 (centres undefined),4.7% (inactive),–
Cc1c2cnn(CC(=O)NCCCN3CC(C)CC(C)C3)c(=O)c2c(C)n1Cc1ccc(Cl)cc1 (centres undefined),-3.1% (inactive),–
Cc1c(C)c(C)c2[nH]c(=S)[nH]c2c1C,-4.2% (inactive),–

SMILES,inhibition (at 35 µM),"inhibition (confirmation average, at 20 µM) [%]"
COc1ccc(CN2CC(C(=O)NCCc3ccc(Cl)cc3)CC2=O)cc1 (centres undefined),-12.2% (inactive),–
CC1(OC(=O)CCc2ccccc2)C(=O)C=C2C=C(c3ccc(C#N)cc3)N(CCc3ccccn3)C=C2C1=O (centres undefined),35.9% (inactive),–
CC(Sc1nc(-c2ccccc2)cc(C(F)(F)F)n1)C(=O)Nc1ccc2c(c1)OCO2 (centres undefined),4.8% (inactive),–
CCC(NC(=O)C1CCCC1)c1ccc(C)cc1 (centres undefined),-4.3% (inactive),–
CN1/C(=C\C(=O)c2oc3ccccc3c2N)C(C)(C)c2ccccc21,-2.5% (inactive),–
O=C(CNC(=O)c1ccc(Br)o1)NCC1CCCO1 (centres undefined),-11.8% (inactive),–
CC(Sc1nc2cc(Cl)ccc2s1)C(=O)Nc1ccc2c(c1)OCO2 (centres undefined),1.8% (active),65.1
COc1ccc(Cl)cc1NC(=O)CCS(=O)(=O)c1cc2c(cc1C)NC(=O)CO2,3.9% (inactive),–
CN1CCc2nc(SC(C(=O)O)c3ccccc3)c(C#N)c(-c3cccs3)c2C1 (centres undefined),76.7% (active),–
O=C1CCCC2=C1C(c1cccs1)CC(=O)N2c1ccc(F)cc1 (centres undefined),-3.5% (inactive),–
CS(=O)(=O)N1CCc2nc(-c3ccccc3)sc2C1,-3.4% (inactive),–
O=C(CCC(=O)n1ncc2ccccc21)NCc1ccccc1Cl,-5.2% (inactive),–
Oc1cccc(/C=N/Nc2ccc(Cl)nn2)c1O,24.2% (inactive),–
O=C(COc1ccc(/C=N/NC(=O)c2ccc(O)cc2)cc1)Nc1ccc([N+](=O)[O-])cc1,-1.7% (active),85.6
CN(Cc1ccccc1)C(=O)c1ccc(NC2=NC3CS(=O)(=O)CC3S2)cc1 (centres undefined),-7.2% (inactive),–
Cc1ccc(NC(=O)CSc2nn3c(=O)c(C)nnc3s2)cc1Cl,-27.5% (inactive),–
O=c1c2ccccc2ncn1/N=C/c1ccccc1,4.2% (inactive),–
CC(=O)NS(=O)(=O)c1ccccc1,-6.2% (inactive),–
O=C(COc1ccc([N+](=O)[O-])cc1)Nc1ccc(N2CCCC2)cc1,13.8% (inactive),–
CCOc1ccc(NC(=O)CC(Cc2ccc(Cl)cc2)C(=O)O)cc1 (centres undefined),-6.5% (inactive),–
CCn1c(/C=C/c2ccc([N+](=O)[O-])o2)nc2ccccc2c1=O,83.6% (active),56.8
NC(=O)c1c(NC(=O)CSc2nnc(-c3ccco3)n2N)sc2c1CCCC2,65.9% (active),96.5
C/C(=C\c1ccco1)C1Nc2cccc3cccc(c23)N1,107% (active),–
CC(=O)c1cnc(SCCN2C(=O)c3ccccc3C2=O)nc1C,-11.9% (inactive),–

SMILES,inhibition (at 35 µM),"inhibition (confirmation average, at 20 µM) [%]"
COc1ccc(C(=O)OCC(=O)NCC2CCCCC2)cc1S(=O)(=O)N1CCCc2ccccc21,-7.1% (inactive),–
NS(=O)(=O)c1ccc(CCNC(=O)Nc2ccc(Cl)cc2)cc1,-4.8% (inactive),–
COCC1CCN(C(=O)C2CCC(=O)N(Cc3cccc(C(F)(F)F)c3)C2)CC1 (centres undefined),-2.7% (inactive),–
COc1cccc(/C=N/NC(=O)CNC(=O)c2ccc(S(=O)(=O)N3CCOCC3)cc2)c1OC,7.4% (inactive),–
CN(C)S(=O)(=O)c1cccc(-c2nn(-c3ccccc3)cc2/C=C2\SC(=S)N(CC(=O)O)C2=O)c1,47.3% (inactive),–
Cc1c(-c2ccccc2)nc(N)c(C#N)c1-c1cccs1,7.1% (inactive),–
Cc1nc(N2CCOCC2)sc1C(=O)NN,0.1% (inactive),–
Cc1cc(=O)n2[nH]c(-c3cccc(Cl)c3)cc2n1,-7.1% (inactive),–
Cc1c(Cl)cnc(NC(=O)COC(=O)c2ccc(S(=O)(=O)NCc3ccco3)cc2)c1Cl,58.6% (active),87.4
O=C(Nc1ncc([N+](=O)[O-])s1)C1COc2ccccc2O1 (centres undefined),-6.7% (inactive),–
Cc1ccc(CN2CCNC(=O)C2CC(=O)NCc2csc(C(C)C)n2)cc1 (centres undefined),-5.6% (inactive),–
COc1ccc(CNC(=O)c2cc3c(=O)n4ccccc4nc3n(CC3CCCO3)c2=N)cc1 (centres undefined),-5.4% (inactive),–
O=C(CSc1ncn[nH]1)N/N=C/c1ccc(F)cc1,-1.2% (inactive),–
Cc1ccc(CNC(=O)C(=O)c2cn(CC(=O)N3CCOCC3)c3ccccc23)cc1,-6.1% (inactive),–
COc1cc(CC(=O)NCc2cccs2)cc(OC)c1OC,-15% (inactive),–
CCOc1cccc(=O)c2c(C)n(CC3CCCO3)c(C)c12 (centres undefined),79.5% (active),–
Cc1nn(C)cc1S(=O)(=O)N1CCN(c2ccc(F)cc2)CC1,1% (inactive),–
CN(C(=O)C1CCN(c2ncnc3c2nc2n3CCCCC2)CC1)C1CCCCC1,-2.5% (inactive),–
Cc1ccc(CNC(=O)CCS(=O)(=O)c2ccc3c(c2)CC(C)N3C(=O)C2CC2)o1 (centres undefined),-4.8% (inactive),–
Cc1cc2oc(=O)cc(CN(C)Cc3ccc(OC(F)F)cc3)c2cc1Cl,-2.2% (inactive),–
O=C(N/N=C/c1ccccc1O)C1CCCC1,-4.4% (inactive),–
O=C(N/N=C/c1ccc(OCc2ccccc2)cc1)c1ccc(O)cc1,-5.8% (inactive),–
COCCCn1c2nc3ccccc3nc2c2c(=O)n(Cc3ccc(Cl)cc3)c(C)nc21,-0.3% (inactive),–
CCOc1ccccc1/C=c1\sc2nc(-c3ccco3)nn2c1=O,81.8% (active),–

SMILES,inhibition (at 35 µM),"inhibition (confirmation average, at 20 µM) [%]"
COc1ccc(C2NC(=O)c3ccccc3N2)cc1 (centres undefined),7.1% (inactive),–
c1coc(-c2nc3nc4ccccc4n3nc2-c2ccco2)c1,73.4% (active),–
CCc1ccc(Nc2ncc3c(n2)CC(c2ccco2)CC3=O)cc1 (centres undefined),-4% (inactive),–
Brc1ccc(CSc2ccc(-c3ccco3)nn2)cc1,61% (inactive),-1.3
Cc1ccc(OCC(=O)Nc2ccc(C(=O)O)cc2NC(=O)COc2ccc(C)c(C)c2)cc1C,4.8% (inactive),–
Clc1c(OCCCn2ccnc2)ccc2ccccc12,1.6% (inactive),–
COc1ccc(N2C(=O)C3CCCN3C2c2cccc(OC)c2)cc1 (centres undefined),-6.3% (inactive),–
NS(=O)(=O)c1ccc(NC(=O)COC(=O)c2ccc(Cl)nc2)cc1,7.6% (inactive),–
CCOc1ccc(N(CC(=O)NCCOc2ccccc2OC)S(=O)(=O)c2ccccc2)cc1,-3.8% (inactive),–
O=S(=O)(c1ccc(F)cc1)N1CC=C(c2ccccc2)CC1,-1.4% (inactive),–
COc1cccc(C2Nc3cccc4cccc(c34)N2)c1,59.9% (active),98.5
Cc1nc(NC(=O)c2ccc3c(c2)OCCO3)ccc1Br,-4.6% (inactive),–
CCSCc1nc(N)nc(NCCc2ccccc2)n1,-0.9% (inactive),–
Cc1cc(C)cc(NC(=O)CCN2C(=O)c3ccccc3C2=O)c1,-1.3% (inactive),–
O=C(CC1CCCCC1)NCc1ccco1,-6.2% (inactive),–
CS(=O)(=O)C1=NN2C(=N)/C(=C\c3ccc(OCCOc4ccccc4)cc3)C(=O)N=C2S1,16.1% (inactive),–
CCc1nc2cccnc2n1-c1ccc(C(=O)O)cc1,91.6% (active),89.8
O=C(c1cc(=O)c2ccccc2o1)N1CCN(c2ccccc2)CC1,1.2% (inactive),–
COC(=O)[C@@H]1CCCN1C(=O)c1cc(COc2cccc3cccnc23)on1,4.3% (inactive),–
CC(Oc1ccccc1)C(=O)Nc1c2c(nn1-c1ccccc1)CS(=O)C2 (centres undefined),-8.2% (inactive),–
Cc1cccc(-c2nc3ccc(C(=O)NCCN4CCN(C)CC4)cc3nc2-c2cccc(C)c2)c1,-1.5% (inactive),–
Oc1ccc(N=Cc2sc3ccccc3c2Cl)cc1,105% (active),73.8
O=C(Cn1cnc2ccccc21)N/N=C/c1ccco1,69.8% (inactive),2.9
